Results published in PubChem BioAssay (NCI).
Compounds without any hit were thinned out: in the full panel of roughly 83,000, 20% have a hit.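 Plates (96-well) were seeded with cells, treated with compound at one concentration, and incubated for 48 hours before percent growth was determined.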 The source made the active and inactive calls. The calls were made as follows: active = growth percent below 10; inactive = the rest.

What was measured:
Test in all cases: NCI-60 one-dose screen, 48 h (100 = growth as untreated, 0 = no growth, -100 = all killed)
Conditions in all cases: 10 µM unless noted
SK-MEL-2 melanoma = test system: SK-MEL-2 melanoma
EKVX NSCLC = test system: EKVX NSCLC
SN12C renal = test system: SN12C renal
UO-31 renal = test system: UO-31 renal
ACHN renal = test system: ACHN renal
CAKI-1 renal = test system: CAKI-1 renal
A498 renal = test system: A498 renal
CCRF-CEM leukemia = test system: CCRF-CEM leukemia
MOLT-4 leukemia = test system: MOLT-4 leukemia
SR leukemia = test system: SR leukemia
RPMI-8226 leukemia = test system: RPMI-8226 leukemia
OVCAR-8 ovarian = test system: OVCAR-8 ovarian
OVCAR-5 ovarian = test system: OVCAR-5 ovarian
OVCAR-4 ovarian = test system: OVCAR-4 ovarian
SK-OV-3 ovarian = test system: SK-OV-3 ovarian
IGROV1 ovarian = test system: IGROV1 ovarian
OVCAR-3 ovarian = test system: OVCAR-3 ovarian
HS 578T breast = test system: HS 578T breast
NCI/ADR-RES ovarian = test system: NCI/ADR-RES ovarian

Measured: growth

Cc1ccc(/C=C/C(=O)c2ccc(F)cc2)s1
inactive: SK-MEL-2 melanoma 85.8% | EKVX NSCLC 81.1% | SN12C renal 71.7% | UO-31 renal 57.6% | ACHN renal 83% | CAKI-1 renal 78.6% | A498 renal 70.1% | MOLT-4 leukemia 11.6% | SR leukemia 10.3% | RPMI-8226 leukemia 18.6% | OVCAR-8 ovarian 43.6% | OVCAR-5 ovarian 85.7% | OVCAR-4 ovarian 81.2% | SK-OV-3 ovarian 96.5% | IGROV1 ovarian 83% | OVCAR-3 ovarian 87% | HS 578T breast 102% | NCI/ADR-RES ovarian 61.7%
active: CCRF-CEM leukemia 8.11%

CC(=O)N1N=C(c2ccc(Nc3ccnc4cc(Cl)ccc34)cc2)CC1c1ccc(Cl)cc1 (stereo not given)
active: SR leukemia 2.79%
inactive: SK-MEL-2 melanoma 54.1% | EKVX NSCLC 36.4% | SN12C renal 61.9% | UO-31 renal 24.1% | ACHN renal 34.1% | CAKI-1 renal 44.7% | A498 renal 43.9% | CCRF-CEM leukemia 31% | MOLT-4 leukemia 34.2% | RPMI-8226 leukemia 22.3% | OVCAR-8 ovarian 66.9% | OVCAR-5 ovarian 87.9% | OVCAR-4 ovarian 45.2% | SK-OV-3 ovarian 68.1% | IGROV1 ovarian 51.1% | OVCAR-3 ovarian 29.2% | HS 578T breast 41% | NCI/ADR-RES ovarian 22.9%

CC[C@H]1CN2CCc3cc(OC)c(OC)cc3C2C[C@@H]1CC1NCCc2cc(OC)c(OC)cc21 (stereo not given in full)
active: SK-MEL-2 melanoma -70.5% | EKVX NSCLC -27.4% | SN12C renal -13.1% | UO-31 renal -37.9% | ACHN renal -16.5% | CAKI-1 renal -34.3% | A498 renal -49.9% | CCRF-CEM leukemia -18% | MOLT-4 leukemia -13.1% | SR leukemia -9.39% | RPMI-8226 leukemia -41% | OVCAR-8 ovarian -20.6% | OVCAR-5 ovarian -12% | OVCAR-4 ovarian -9.56% | SK-OV-3 ovarian -1.2% | IGROV1 ovarian -22.9% | OVCAR-3 ovarian -30.9% | HS 578T breast -12% | NCI/ADR-RES ovarian -9.95%

C[C@H]1c2cccc(O)c2C(O)=C2C(=O)[C@]3(O)C(O)=C(C(N)=O)C(=O)[C@@H](N(C)C)[C@@H]3[C@@H](O)[C@@H]21
inactive: SK-MEL-2 melanoma 56.1% | EKVX NSCLC 46.7% | SN12C renal 53.6% | UO-31 renal 32.6% | ACHN renal 27.1% | CAKI-1 renal 14% | A498 renal 59.9% | CCRF-CEM leukemia 39.1% | MOLT-4 leukemia 51.5% | SR leukemia 30% | RPMI-8226 leukemia 27% | OVCAR-8 ovarian 33.5% | OVCAR-5 ovarian 78.4% | OVCAR-4 ovarian 66.8% | SK-OV-3 ovarian 70.2% | IGROV1 ovarian 21.4% | OVCAR-3 ovarian 49% | HS 578T breast 69.8% | NCI/ADR-RES ovarian 66%

CSc1nc2nc3c(c(-c4ccc(C)cc4)c2c(=O)[nH]1)CN(C)C/C3=C\c1ccc(C)cc1
inactive: SK-MEL-2 melanoma 112% | EKVX NSCLC 83.5% | SN12C renal 102% | UO-31 renal 86.1% | ACHN renal 94.9% | CAKI-1 renal 93.7% | A498 renal 85.6% | CCRF-CEM leukemia 85.2% | MOLT-4 leukemia 87.2% | SR leukemia 86.9% | RPMI-8226 leukemia 84.2% | OVCAR-8 ovarian 105% | OVCAR-5 ovarian 115% | OVCAR-4 ovarian 92.8% | SK-OV-3 ovarian 112% | IGROV1 ovarian 96.8% | OVCAR-3 ovarian 116% | HS 578T breast 95.8% | NCI/ADR-RES ovarian 94.7%

CCSCC1CC(O)(c2ccccc2)C(c2ccccc2)C(c2ccc(Cl)cc2)O1 (stereo not given)
active: EKVX NSCLC -4.64% | SN12C renal -49.9% | CAKI-1 renal -51.3% | A498 renal -13.3% | RPMI-8226 leukemia 4.54% | OVCAR-8 ovarian -11.2% | SK-OV-3 ovarian 9.49% | OVCAR-3 ovarian -26.4% | HS 578T breast -11%
inactive: SK-MEL-2 melanoma 16.9% | UO-31 renal 11.9% | ACHN renal 22.8% | CCRF-CEM leukemia 13.3% | OVCAR-5 ovarian 24.7% | OVCAR-4 ovarian 33.8% | IGROV1 ovarian 32.6% | NCI/ADR-RES ovarian 17.1%

NS(=O)(=O)c1cc(C2(O)NC(=O)c3ccccc32)ccc1Cl (stereo not given)
inactive: SK-MEL-2 melanoma 113% | EKVX NSCLC 108% | SN12C renal 101% | UO-31 renal 76.4% | ACHN renal 90.7% | CAKI-1 renal 93.9% | A498 renal 129% | CCRF-CEM leukemia 98.9% | MOLT-4 leukemia 93.6% | SR leukemia 91.9% | RPMI-8226 leukemia 93.2% | OVCAR-8 ovarian 103% | OVCAR-5 ovarian 99.1% | OVCAR-4 ovarian 112% | SK-OV-3 ovarian 108% | IGROV1 ovarian 97.1% | OVCAR-3 ovarian 123% | HS 578T breast 118% | NCI/ADR-RES ovarian 107%

C[C@H]1O[C@@H](O[C@H]2[C@@H](O)C[C@H](O[C@H]3[C@@H](O)C[C@H](O[C@H]4CC[C@]5(C)C6CC[C@]7(C)[C@@H](C8=CC(=O)OC8)CC[C@]7(O)C6CC[C@@H]5C4)O[C@@H]3C)O[C@@H]2C)C[C@H](O)[C@@H]1O (stereo not given in full)
active: SK-MEL-2 melanoma -68.5% | EKVX NSCLC -98.4% | SN12C renal -52.4% | UO-31 renal -90.4% | ACHN renal -68% | CAKI-1 renal -92.6% | A498 renal -28.5% | CCRF-CEM leukemia -58.6% | MOLT-4 leukemia -36.9% | SR leukemia -32.7% | RPMI-8226 leukemia -18.8% | OVCAR-8 ovarian -79.1% | OVCAR-5 ovarian -100% | OVCAR-4 ovarian -51.4% | SK-OV-3 ovarian -92.5% | IGROV1 ovarian -38.8% | OVCAR-3 ovarian -100% | NCI/ADR-RES ovarian -79.2%

NS(=O)(=O)c1cc2c(cc1Cl)NC=NS2(=O)=O
inactive: SK-MEL-2 melanoma 103% | EKVX NSCLC 107% | SN12C renal 100% | UO-31 renal 82.1% | ACHN renal 98.9% | CAKI-1 renal 96.3% | A498 renal 110% | CCRF-CEM leukemia 97.6% | MOLT-4 leukemia 103% | SR leukemia 96.1% | RPMI-8226 leukemia 104% | OVCAR-8 ovarian 102% | OVCAR-5 ovarian 100% | OVCAR-4 ovarian 107% | SK-OV-3 ovarian 110% | IGROV1 ovarian 109% | OVCAR-3 ovarian 117% | HS 578T breast 118% | NCI/ADR-RES ovarian 108%

CCCCN=C(N)c1ccc(OCCSCCOc2ccc(C(N)=NCCCC)cc2)cc1
inactive: SK-MEL-2 melanoma 59.9% | EKVX NSCLC 36.8% | SN12C renal 26.3% | UO-31 renal 93.5% | ACHN renal 87% | CAKI-1 renal 115% | A498 renal 57.4% | CCRF-CEM leukemia 72.1% | MOLT-4 leukemia 67.8% | SR leukemia 44.7% | OVCAR-5 ovarian 84.1% | OVCAR-4 ovarian 50.8% | SK-OV-3 ovarian 41% | IGROV1 ovarian 55.1% | OVCAR-3 ovarian 39.6% | HS 578T breast 47.4% | NCI/ADR-RES ovarian 90.9%

CN[C@@H]1C(OC2[C@H](O[C@H]3[C@H](O)[C@@H](O)[C@H](N=C(N)N)[C@@H](O)[C@@H]3N=C(N)N)OC(C)[C@]2(O)CO)OC(CO)C(O)C1O (stereo not given in full)
inactive: SK-MEL-2 melanoma 112% | EKVX NSCLC 113% | SN12C renal 108% | UO-31 renal 102% | ACHN renal 114% | CAKI-1 renal 107% | A498 renal 109% | CCRF-CEM leukemia 101% | SR leukemia 102% | RPMI-8226 leukemia 103% | OVCAR-5 ovarian 102% | OVCAR-4 ovarian 111% | SK-OV-3 ovarian 112% | IGROV1 ovarian 105% | OVCAR-3 ovarian 116% | HS 578T breast 112% | NCI/ADR-RES ovarian 105%

O=C(CNc1ccc2c(c1)C(=O)c1ccccc1C2=O)Nc1ccc2c(c1)C(=O)c1ccccc1C2=O
active: SK-MEL-2 melanoma -74.4% | EKVX NSCLC -18.5% | SN12C renal -87% | UO-31 renal -96.5% | ACHN renal -94.3% | CAKI-1 renal -80.8% | CCRF-CEM leukemia -11.6% | MOLT-4 leukemia -36.6% | SR leukemia -8.94% | RPMI-8226 leukemia -36.6% | OVCAR-5 ovarian -83.6% | OVCAR-4 ovarian -26.4% | SK-OV-3 ovarian -30.8% | IGROV1 ovarian -72.9% | OVCAR-3 ovarian -99.8% | HS 578T breast -1.05% | NCI/ADR-RES ovarian -40%
inactive: A498 renal 27.6%

N#Cc1c(-c2ccc(F)cc2)n2c(nc1=O)SC(=O)C2=O
inactive: SK-MEL-2 melanoma 92% | EKVX NSCLC 91.3% | SN12C renal 91.1% | UO-31 renal 110% | ACHN renal 90.3% | CAKI-1 renal 86.4% | A498 renal 70% | CCRF-CEM leukemia 85.4% | MOLT-4 leukemia 90.5% | SR leukemia 91.3% | RPMI-8226 leukemia 76.8% | OVCAR-8 ovarian 98% | OVCAR-5 ovarian 110% | OVCAR-4 ovarian 100% | SK-OV-3 ovarian 115% | IGROV1 ovarian 108% | OVCAR-3 ovarian 123% | HS 578T breast 104% | NCI/ADR-RES ovarian 94.5%

C[N+]1(C)C2CC[C@@H]1CC(OC(=O)C(O)c1ccccc1)C2 (stereo not given in full)
inactive: SK-MEL-2 melanoma 150% | EKVX NSCLC 99.4% | SN12C renal 87.3% | UO-31 renal 85.3% | ACHN renal 106% | CAKI-1 renal 84.1% | A498 renal 109% | CCRF-CEM leukemia 93.1% | MOLT-4 leukemia 126% | SR leukemia 115% | OVCAR-8 ovarian 108% | OVCAR-5 ovarian 106% | OVCAR-4 ovarian 110% | SK-OV-3 ovarian 117% | IGROV1 ovarian 103% | OVCAR-3 ovarian 121% | HS 578T breast 119% | NCI/ADR-RES ovarian 103%

CCOC(=O)CCC(=O)O[C@H]1[C@H](O[C@@H]2[C@@H](C)[C@H](O[C@H]3C[C@@](C)(OC)[C@@H](O)[C@H](C)O3)[C@@H](C)C(=O)O[C@H](CC)[C@@](C)(O)[C@H](O)[C@@H](C)C(=O)[C@H](C)C[C@@]2(C)O)O[C@H](C)C[C@@H]1N(C)C
inactive: SK-MEL-2 melanoma 121% | EKVX NSCLC 100% | SN12C renal 101% | UO-31 renal 67.7% | ACHN renal 96.4% | CAKI-1 renal 93.2% | A498 renal 120% | CCRF-CEM leukemia 91.4% | MOLT-4 leukemia 94.2% | SR leukemia 92% | RPMI-8226 leukemia 97.2% | OVCAR-8 ovarian 106% | OVCAR-5 ovarian 106% | OVCAR-4 ovarian 110% | SK-OV-3 ovarian 113% | IGROV1 ovarian 92.8% | OVCAR-3 ovarian 125% | HS 578T breast 113% | NCI/ADR-RES ovarian 108%

CC(C)Sc1nc(-c2ccc(Br)cc2)c(C#N)c(N2CCCCC2)n1
inactive: SK-MEL-2 melanoma 108% | EKVX NSCLC 93.3% | SN12C renal 94.3% | UO-31 renal 95.3% | ACHN renal 101% | CAKI-1 renal 95.9% | A498 renal 83.8% | CCRF-CEM leukemia 95.2% | MOLT-4 leukemia 110% | SR leukemia 106% | RPMI-8226 leukemia 98.8% | OVCAR-8 ovarian 98.6% | OVCAR-5 ovarian 88.7% | OVCAR-4 ovarian 95.1% | SK-OV-3 ovarian 110% | IGROV1 ovarian 104% | OVCAR-3 ovarian 104% | HS 578T breast 107% | NCI/ADR-RES ovarian 102%
